Measured values: the supplement of paper PMC12632987
Whole data set: some 4,500 sequences, median “median log2 fold change of GCK-ALFA target abundance (FLAG IP / Myc IP barcode read proportion)” near 0.078, cut for the lowest 2% near -0.6. Only a selection was taken, and the lowest values are over-represented in it overall.

B1: GBRAP_52_6312 (protein)
chain: MHERMRELAEELLELMLAGDREGARALAREIVATLSEEELLLLAEELAELAEELDEEELEKAAELLFILEDEMEAAGVDERVIAEMLGIIITAIYKAEQK
B2: GBRAP_52_6313 (protein)
chain: MREEMRAQAEELLALMLAGDRDGARALAEELVATLSEEELLLLAEELAKLSETLNAEELDKAMELLEILEDVMEEAGVDERVIAEIRGIVITAIYKAEQK
B3: GBRAP_96_7095 (protein)
chain: MLEEAKKLVKELIKALDTDPEKAEELAKKLLEFPVEVVTEALVEVVKKPEDAAKIAKLLLKLGDEKAEEVLLEAAEKAPGDISKAIIDAMEAYEKEQEAA
B4: GBRAP_128_3565 (protein)
chain: STAELVAEARALLAAIKAADAEEARALAERLADLIAAASPEARAAIVETILARLPELTAEQLDILADVFAARRATADPAVAEALAEIQVEALNVREEKEE
B5: GBRAP_14_3799 (protein)
chain: MEEREKAIEEITEETLEILEEILADAPEEVRERVLELVEEARERIIKEKLSPDEIAELEDELLEEVAKILADAPPEVRAQVLAAISVGMGEIILEVEELE
B6: GBRAP_160_4163 (protein)
chain: MEEAEELIKEVEEETKEAIELIEGESIEQRKVIIAGHFGVIIMTLFESDVVSDEVVDFAVELRDELVKWIDENPDASLEEIKKKIKEAEKKIKEKIKKDA
B7: GBRAP_35_5613 (protein)
chain: EDVQLAVDSFVDMAEAIIELIPEIDDETLAALAQSLIKFAKSLLKEEKNNKEALEKIKEAMEKLLEALKKYRSDNPLIQKVAKEVQEVIKEAEKAIKEVK
B8: GBRAP_52_5915 (protein)
chain: MSAELEAKLDEMLAAVKAGKLEEARAIAREIVESLDDEELRELVELFAERVRAAPLEDLPAWWRLAEILAEELEEAGKDEVLADDLLNRTAAAIYEKLQA
B9: GBRAP_160_4375 (protein)
chain: SEELKELIKEIEELKKEFEELAKDLSPEEVKILAKGVLSEIAALVFENEAVSEETKDKIMEIIDKALEELDKLKDASPEEIVAVTTEAVNEIIELIKKEI
B10: GBRAP_14_3854 (protein)
chain: MEKLIAAVKKTAEAAIEFAKELLPEHAEEVGKKIKELAEKIIEKIKKENLNKEEVAELIRKMAEELGKFIKEKGYASDEEIAAFKAFIENEALLELEKVE
B11: GBRAP_52_5907 (protein)
chain: MKEELEKILNEIIEAVKAGKLEEARKIARELAEKYDDETLEEFIELFAEMVLEAPEEDLPYYWKAAEILAEEFEREGKDEVLADLLLSRTAAAIYEKLQR
B12: GBRAP_26_5463 (protein)
chain: MDEAFRAALDAVDAAAATLPNPNAAAAVTAEAATVLEELEEAIEAGEDIAAAVAAARDELLAAARAIGEEEGLPAATIAAMEATLTAIFDALEAALKAAA
B13: GBRAP_26_5467 (protein)
chain: MDAAFAAARDRIDAIAAKLPDPRAAAALRALADTELLELEERIEAGEDIDAAVDAARDAFLAEAREILEDAGLPEELIAKTLAEFEAVFDDLRAALKAAQ
B14: GBRAP_52_6357 (protein)
chain: KLEEALALLERALEAMLAGREDEARAILREIVETYDDETILAAFERLAEKILGKSVEEAEAFLDLALLLADVMDELGRDEAVGDEIEAIAAKAYMTVLEK
B15: GBRAP_160_3973 (protein)
chain: SEEVEELKKEIKELFDEAKKLIEGESYEERLTIIKVMVGDILLLADENPLISDEVEDKIDEIGDELIETIEKNPDLTDEEIKKLIDEAEEKILKTIDEAF
B16: GBRAP_43_5767 (protein)
chain: SKELVEGAFETAILLLEDPSISEETKVKAIIAAMELAADEGYVDKELLEKVVELAGKTLSKESLEKILKAAKKLAKEYPESKEAFEEAAKKLEEAIAKKE
B17: GBRAP_64_6486 (protein)
chain: EEEIKKLHEETLKQAKKLVELLKDSSEELQKQAKEVLELIEKSKEASLEEAAKLLAEAAKLLNELLKSPELTEEQKDQVAETLDLVSELLWLVVEKELEK
B18: GBRAP_52_5904 (protein)
chain: MREELRAQVEEMLALVRAGDLEGARALAREIAETLNDEELRLLIEEVAALVREAPLEELPAWWRLAEIMAEAFEEAGKDEVLADDLLAATAAAIHERLQR
B19: GBRAP_184_5166 (protein)
chain: MIKEFEIKIENVEEAKEKIEEIKKEVEGLKAELYVIVETKELTVEIAKAILEGLKEMKEKGYVTSITVEFTGKIDEETLDVAVKLADEAGVKLVIAIDEE
B20: GBRAP_139_3707 (protein)
chain: SALEELIAEARRLTREMREDPEAALEALVELLLSVSEEELEVLVEAIAEELSRLPLDEAEELADRLLELVEERFKDEDKIDIVEAVLNGALARKAAEEEA
B21: GBRAP_128_3416 (protein)
chain: ADAALVAKAKELLEKMKTADAATAAALADEIAALIAAADLETAEAIAEVIEEELPKLTAEQLDILADALRAALPAASPEKAEILAGVLVDALNEAEEKEE
B22: GBRAP_26_5474 (protein)
chain: VEEEVEAALKEMEKLLKELLDPETAAAATASAFTIVEEAVEEMKKNAKDKEKLKKAAEKAVKEIAADLETLGVDADTRAKIVAKAKAELEKIVKAIEKEA
B23: GBRAP_160_4004 (protein)
chain: SEKIEKLIKEIEELVEETIEWMEGLSPEERLTLVRGTVGEIIQLAIESEEVSDESEEKIAELGDETIERVEENKDASLEVWKEILEEFLEKVKKILKEDE
B24: GBRAP_137_3676 (protein)
chain: SKVEIEIKEEDGLVEITVTVYDPEKAEETEEKLLDIAHEVGALAVAIKRNEDGSLEITIVVPEEKGEEAEKKVLELAKEYDEVIIKKEKDGKTEEEVIKK
B25: GBRAP_35_5582 (protein)
chain: DDVEIILETARDFAEAAIEALKGDDLEEAIRMTEAFVRAAELAIEDLKNDLEALKELAKLLEEVLKAAKEYASDNPEMQKNIERLEELLKRAKELAKKVE
B26: GBRAP_166_4971 (protein)
chain: MQEELVEEFKKYIDELAEKMKTANHEEKLELLAEAAEKLKELIEKGLSDEDLKELIEYLIKKAKEVGISTSEVYGALTIIADLNEEQIDILEEAIKKVEK
B27: GBRAP_106_2558 (protein)
chain: SKKETAEKIYKEMLEEAKKEIAEHEAWLAKHRSQLTPEEIRAINQYLRDYLVAKLLRKMIEAGIITKEEAKEILEEVRKRKDLDPLEALEYAGKLVLEKI
B28: GBRAP_78_6731 (protein)
chain: ELEKLLEEAIKVASEAAKLAVKQASNEVIAEIVEALSHLEEALELVEEGGEKEEILEELEKALEHLKEALKLLPESLTEIKKLLEEAIKLVEEAIKEVKK
B29: GBRAP_78_6654 (protein)
chain: EVEELIDKAMEHLDKAAKLTKKLDEESRNELLDLLVEAASHILLSEENGFDLEELKEALEYLKKALEYAKSLNTPVAKEIAEELEKAIEYLEKAIKLLEE

Target: GABARAP, O95166
Sequence (O95166 whole entry, the tested form may be a part): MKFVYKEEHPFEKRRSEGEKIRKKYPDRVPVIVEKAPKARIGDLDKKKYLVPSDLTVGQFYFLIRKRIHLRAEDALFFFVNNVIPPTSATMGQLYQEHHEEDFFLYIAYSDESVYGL
Experiment: median log2 fold change of GCK-ALFA target abundance (FLAG IP / Myc IP barcode read proportion) (log2 ratio); each designed protein is fused to an ALFA-tag nanobody in HEK293 cells to bring the named protein to FLAG-tagged glucokinase (GCK); Myc marks an untargeted standard; higher = target protein stabilised (more abundant)
Conditions: target protein: 3xFLAG-MCP-GCK-ALFA reporter; HEK293 landing pad (RPLP)
Procedure, shortened: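 HEK293 landing-pad cells received a recombined binder library fused to the ALFA nanobody and were induced with 2 μg mL^−1 doxycycline, then transfected with a plasmid encoding a FLAG-tagged target and a Myc-tagged standard. Lysates were collected after 48 h for anti-FLAG and anti-Myc immunoprecipitation, and the circular RNA barcodes were reverse transcribed, amplified and sequenced. Target abundance for each binder is the median log2 ratio of FLAG to Myc barcode read proportions. Barcodes had to reach a proportion of at least 10^−7 in both replicates, each binder needed at least 3 barcodes per replicate, a pseudocount of 10^−6 was applied, and the two replicates were pooled.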

Point of comparison: B2, “median log2 fold change” value -0.0291. Against it:
- B1 — lower, -0.795
- B3 — higher, 0.344
- B4 — higher, 0.318
- B5 — lower, -0.611
- B6 — higher, 0.215
- B7 — within 0.2 log units, -0.07
- B8 — lower, -0.669
- B9 — higher, 0.194
- B10 — higher, 0.381
- B11 — lower, -0.881
- B12 — higher, 0.261
- B13 — higher, 0.199
- B14 — lower, -0.492
- B15 — lower, -0.605
- B16 — higher, 0.243
- B17 — higher, 0.19
- B18 — lower, -0.644
- B19 — within 0.2 log units, 0.0333
- B20 — within 0.2 log units, -0.0884
- B21 — higher, 0.247
- B22 — higher, 0.241
- B23 — lower, -0.827
- B24 — higher, 0.249
- B25 — higher, 0.182
- B26 — within 0.2 log units, -0.0848
- B27 — lower, -0.711
- B28 — within 0.2 log units, 0.0787
- B29 — within 0.2 log units, 0.0422
